PubChem BioAssay (NCATS)

Experiment: High-throughput drug toxicity screening in the BPDCN cell line Cal-1 (AID 1224825)
Conditions: Cal-1 BPDCN cell viability, qHTS; at 45.8 µM (top of the series) unless noted
Text: Blastic plasmacytoid dendritic cell neoplasm (BPDCN) is a rare, aggressive and largely incurable hematologic malignancy originating from plasmacytoid dendritic cells (pDCs). Although an initial response to chemotherapy is common, BPDCN prognosis is extremely poor and most patients relapse with drug-resistant disease leading to a median overall survival of ~1 year after diagnosis. To explore novel potential therapeutic strategies in BPDCN, we performed a high-throughput drug toxicity screening in BPDCN cell liens, using of a library of 1,912 small molecules, enriched for compounds that are either approved or in early stages of development for cancer therapy.
A total of 500 exponentially growing Cal-1 cells were seeded per well in 5 uL of media (RPMI + Glutamine, without phenol red plus10% FBS and 1X Pen/Strep) into 1536-well solid white high base tissue culture treated Greiner One Bio Plates (789173-F), using a multidrop combi dispenser and a small sterile cassette. Compounds and controls totaling 23nL per well (negative control DMSO and positive control 9.2 uM Bortezomib-final) were immediately added to the plates using a 1536 head pin tool from Kalypsys. The plates were then covered with stainless steel gasket lids from Kalypsys and incubated for 48 hours at 37C under 95% relative humidity with 5% CO2. After 48 hours, the plates were removed and allowed to reach room temperature before 3 uL of Cell Titer Glo reagent (Promega) were added using an Aurora Flying Reagent Dispenser Bioraptor. The plates were then spun at 1000 rpms to remove bubbles and incubated for 15 minutes at room temperature before reading on a ViewLux using a luminescent filter with a 10 second exposure. The relative luciferase units were used to calculated percent activity using DMSO as 100% and Bortezomib as 0%.

Question: Which viability (% of control) does the source give for `COc1cc(Nc2ncc(F)c(Nc3ccc4c(n3)N(COP(=O)(O)O)C(=O)C(C)(C)O4)n2)cc(OC)c1OC` here?
Answer: The viability (% of control) was 10.3%.

Question: With `COc1ccc(F)c(F)c1C(=O)c1cnc(NC2CCN(S(C)(=O)=O)CC2)nc1N` as the compound, how does the viability (% of control) read?
Answer: The viability (% of control) was 2%.

Question: With `CC=C1NC(=O)[C@H]2CSSCCC=C[C@H](CC(=O)N[C@H](C(C)C)C(=O)N2)OC(=O)[C@H](C(C)C)NC1=O` as the compound, how does the viability (% of control) read?
Answer: The viability (% of control) was 4.69%.

Question: With `O=c1c2ccccc2nc2n1CCc1c-2[nH]c2ccccc12` as the compound, how does the viability (% of control) read?
Answer: Its viability (% of control) is 72.9%.

Question: Which viability (% of control) does the source give for `C=CCn1c(=O)c2cnc(Nc3ccc(N4CCN(C)CC4)cc3)nc2n1-c1cccc(C(C)(C)O)n1` here?
Answer: The viability (% of control) was 16.4%.

Question: For `COc1ccc(OC)c(-c2nnc3ccc(-c4ccc(OC)c(O[C@@H]5CCOC5)c4)nn23)c1`, which viability (% of control) is on record?
Answer: The viability (% of control) was 3.56%.

Question: With `Cc1cc(C(=O)N2CCN(c3cccc(Cl)c3)CC2)n(-c2ccccc2)n1` as the compound, how does the viability (% of control) read?
Answer: Its viability (% of control) is 18.2%.

Question: Which viability (% of control) does the source give for `CCCCc1nc2cc(C=CC(=O)NO)ccc2n1CCN(CC)CC` here?
Answer: The viability (% of control) was 7.58%.

Question: For `COC(=O)c1ccc2c(C(=Nc3ccc(N(C)C(=O)CN4CCN(C)CC4)cc3)c3ccccc3)c(O)[nH]c2c1`, which viability (% of control) is on record?
Answer: The viability (% of control) was 71.4%.

Question: With `Cc1ccc(NC(=O)C2(c3ccc4c(c3)OC(F)(F)O4)CC2)nc1-c1cccc(C(=O)O)c1` as the compound, how does the viability (% of control) read?
Answer: The viability (% of control) was 6.82%.

Question: Which viability (% of control) does the source give for `O=C(O)CCCc1c[nH]c2ccccc12` here?
Answer: Its viability (% of control) is 32.3%.

Question: With `OCCCNc1cc(-c2ccnc(Nc3cccc(Cl)c3)n2)ccn1` as the compound, how does the viability (% of control) read?
Answer: Its viability (% of control) is 2.53%.

Question: Which viability (% of control) does the source give for `Cc1ccc(-c2ncn(-c3ccc(Nc4nccc(-c5cccc(N6CCOCC6)c5)n4)cc3)n2)cn1` here?
Answer: Its viability (% of control) is 3.62%.

Question: Which viability (% of control) does the source give for `CC[C@@]1(O)C(=O)OCc2c1cc1n(c2=O)Cc2cc3cc(O)ccc3nc2-1` here?
Answer: The viability (% of control) was 3.68%.

Question: For `O=C(O)C1(Cc2cccc(Nc3nccs3)n2)CCC(Oc2cccc(Cl)c2F)CC1` (stereo not given), which viability (% of control) is on record?
Answer: Its viability (% of control) is 33.8%.

Question: Which viability (% of control) does the source give for `CNc1nccc(-c2cccnc2Oc2cc(C(=O)Nc3cccc(C(F)(F)F)c3)ccc2C)n1` here?
Answer: The viability (% of control) was 15.7%.

Question: Which viability (% of control) does the source give for `Cc1nc2ccc(CN(C)c3ccc(C(=O)N[C@@H](CCC(=O)O)C(=O)O)s3)cc2c(=O)[nH]1` here?
Answer: The viability (% of control) was 32.8%.

Question: With `CC1(O)CC(c2nc(-c3ccc4ccc(-c5ccccc5)nc4c3)c3c(N)nccn23)C1` (stereo not given) as the compound, how does the viability (% of control) read?
Answer: Its viability (% of control) is 8.23%.

Question: With `CCC[C@H](NC(=O)C(C#N)=Cc1cccc(Br)n1)c1ccccc1` as the compound, how does the viability (% of control) read?
Answer: Its viability (% of control) is 4.33%.

Question: For `Nc1ccccc1NC(=O)c1ccc(CNC(=O)OCc2cccnc2)cc1`, which viability (% of control) is on record?
Answer: The viability (% of control) was 5.69%.

Question: With `CCc1cc2c(cc1N1CCC(N3CCOCC3)CC1)C(C)(C)c1[nH]c3cc(C#N)ccc3c1C2=O` as the compound, how does the viability (% of control) read?
Answer: The viability (% of control) was 76.4%.

Question: Which viability (% of control) does the source give for `Nc1ccc(C(=O)c2cc3c(ccc4ccccc43)[nH]2)cc1` here?
Answer: Its viability (% of control) is 8.09%.

Question: Which viability (% of control) does the source give for `Cc1ccc(C(=O)Nc2ccc(CN3CCN(C)CC3)c(C(F)(F)F)c2)cc1C#Cc1cnc2cccnn12` here?
Answer: The viability (% of control) was 3.63%.

Question: Which viability (% of control) does the source give for `CNC(=O)c1ccccc1Nc1nc(Nc2ccc(N3CCOCC3)cc2OC)ncc1Cl` here?
Answer: Its viability (% of control) is 7.05%.

Question: With `Cc1cn2cc(C(=O)N(C)CCO)cc(N[C@@H]3CCOc4cccc(C)c43)c2n1` as the compound, how does the viability (% of control) read?
Answer: The viability (% of control) was 114%.

Question: For `COc1cc2c(Nc3ccc(NC(=O)c4ccccc4)cc3)ncnc2cc1OCCCN1CCOCC1`, which viability (% of control) is on record?
Answer: Its viability (% of control) is 2.4%.

Question: Which viability (% of control) does the source give for `COc1cc(C(=O)N2CCC(N3CCN(C)CC3)CC2)ccc1Nc1ncc2c(n1)N(C)c1ccccc1C(=O)N2C` here?
Answer: The viability (% of control) was 3.29%.

Question: With `Nc1nc(-c2nn(Cc3ccccc3F)c3ncccc23)nc(N)c1N1CCOCC1` as the compound, how does the viability (% of control) read?
Answer: The viability (% of control) was 101%.

Question: For `Cc1ccc2nc(NC(=O)CSc3nc4c(c(=O)n3-c3ccccc3)SCC4)sc2c1`, which viability (% of control) is on record?
Answer: Its viability (% of control) is 15.8%.

Question: For `Cc1cc(Nc2nc(N[C@@H](C)c3ccc(F)cc3)c(C#N)cc2F)n[nH]1`, which viability (% of control) is on record?
Answer: Its viability (% of control) is 12.6%.

Question: Which viability (% of control) does the source give for `CC(C)(C)NC(=O)[C@H]1CN(Cc2cccnc2)CCN1C[C@@H](O)C[C@@H](Cc1ccccc1)C(=O)N[C@H]1c2ccccc2C[C@H]1O` here?
Answer: Its viability (% of control) is 85.6%.

Question: Which viability (% of control) does the source give for `COc1c(OCCCN2CCOCC2)ccc2c3n(c(=NC(=O)c4cnc(N)nc4)nc12)CCN3` here?
Answer: Its viability (% of control) is 69.2% [at 23.2 µM].

Question: Which viability (% of control) does the source give for `Nc1ncnc2c1c(-c1cccc(OCc3ccccc3)c1)cn2C1CC(CN2CCCC2)C1` (stereo not given) here?
Answer: The viability (% of control) was 1.43%.

Question: With `CN(C)CC(C)(C)CNc1nn2c(-c3ccccc3)nnc2cc1C1CCC1` as the compound, how does the viability (% of control) read?
Answer: The viability (% of control) was 3.65%.

Question: Which viability (% of control) does the source give for `COc1cc2c(Oc3ccc(-c4cnc(Nc5ccc(F)cc5)n(C)c4=O)cc3F)ccnc2cc1OCCCN1CCOCC1` here?
Answer: Its viability (% of control) is 0.783%.

Question: Which viability (% of control) does the source give for `CCN(CC)CCCCNc1ncc2cc(-c3cc(OC)cc(OC)c3)c(NC(=O)NC(C)(C)C)nc2n1` here?
Answer: The viability (% of control) was 1.79%.

Question: Which viability (% of control) does the source give for `Nc1nc(Nc2ccc(S(N)(=O)=O)cc2)nn1C(=O)c1c(F)cccc1F` here?
Answer: The viability (% of control) was 6.01%.

Question: Which viability (% of control) does the source give for `O=C(C=Cc1cccnc1)NCCCCC1CCN(C(=O)c2ccccc2)CC1` here?
Answer: Its viability (% of control) is 4.19%.

Question: With `O=C(c1ccc(Nc2nccc(-c3cc4ccccc4s3)n2)cc1)N1CCC(N2CCCC2)CC1` as the compound, how does the viability (% of control) read?
Answer: Its viability (% of control) is 3.16%.

Question: Which viability (% of control) does the source give for `CC(C)Nc1cc(C(F)(F)F)cc2nc(NC(=O)c3cccnc3)nn12` here?
Answer: The viability (% of control) was 120%.
